Values without a mark were called inactive. The source made the active and inactive calls.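 The calls were made as follows: active = fitted AC50 no higher than ten times the top tested dose (cut at about 90 µM in these data); inconclusive = flat curve with 30 to 70% signal loss, or bad fit; inactive = AC50 beyond ten times the top dose.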
assay: AlphaLISA signal interference compounds, dose response, artefact control, biochemical, TruHit kit (AID 1259339); settings: TruHit alphaLISA kit signal interference counterscreen; series mostly up to 80 µM; activity change, negative = signal loss: at the top concentration

Compound | AC50 | activity change, negative = signal loss [%]
O=C(NCCCN1CCOCC1)c1cc(-c2ccco2)nc2ccccc12 | 27.5 µM (active) | 
O=C(Nc1nc(-c2ccccn2)cs1)c1cccc(-n2cnnn2)c1 |  | -1.96
C(=C\c1ccco1)/c1nc2ccccc2[nH]1 | 22.5 µM (active) | 
COc1ccc2nc(-c3ccco3)c(-c3ccco3)nc2c1 | 35.1 µM (active) | 
NC(=O)C1(N2CCCCC2)CCN(c2ccc(NC(=O)c3ccccc3F)cc2C(=O)O)CC1 |  | 3.56
Cc1ccc2cc(CN(Cc3ccco3)S(C)(=O)=O)c(=O)[nH]c2c1 |  | -3.12
O=C(O)c1ccccc1/C=N/NC(=O)c1cc(-c2ccco2)nc2ccccc12 | 36 µM (active) | 
Nc1ccc(-c2cccc(CN3CCCC3)c2)cc1 |  | -10.3
Cc1ccc(Nc2nc(C(=O)Nc3ccc(Cl)cc3)nc3ccccc23)cc1 |  | -9.32
O=C(Nc1nnc(-c2ccco2)s1)c1ccccc1 |  | 12.7
O=C(O)CCc1ccc(-c2cccs2)n1NC(=O)c1ccco1 | > 160 µM | 
O=C(NCc1ccco1)c1c2c(nc3ccccc13)CCC2 | 82.4 µM (active) | 
C=CC(=O)N1CCCC2(CCN(CCN3CCCC3)C2=O)C1 (stereo unspecified) |  | 8.73
CC1=CCC(C(=O)O)C(C(=O)NC2CCCCC2)C1 (stereo unspecified) |  | 47.5
O=S(=O)(Nc1nc2ccc(S(=O)(=O)N3CCCCC3)cc2s1)c1ccccc1 | 76.8 µM (active) | 
O=C(Nc1ccc2oc(-c3ccncc3)nc2c1)c1ccc2c(c1)OCCO2 |  | 2.45
CCc1ccc(Nc2nc(C(=O)NCc3ccc(N(C)C)cc3)nc3ccccc23)cc1 |  | -32.2
CC(C)(C)c1ccc(-c2nc(C#N)c(NCc3ccncc3)o2)cc1 | 22.1 µM (active) | 

Compound | AC50 | activity change, negative = signal loss [%]
Cc1ccc(-c2nn(-c3ccccc3)cc2CN(Cc2ccccc2)C(=O)CCC(=O)O)o1 | 53.7 µM (active) | 
Cc1ccc(C(=O)Nc2ccc(N3CCC(C(N)=O)(N4CCCCC4)CC3)c(C(=O)O)c2)cc1 |  | -6.04
O=S(=O)(Nc1nccs1)c1ccc(-n2cccc2)cc1 | 18.8 µM (active) | 
O=C(Nc1nc(-c2ccco2)c(-c2ccco2)s1)C1CCC1 | 4.55 µM (active) | 
CCc1nc(OCc2ccco2)c2sc3nc4c(cc3c2n1)COC(C)(C)C4 |  | -54
O=[N+]([O-])c1cccc(-c2nnc3ccc4ccccc4n23)c1 |  | -15
O=C(Nc1nc(-c2nc3ccccc3s2)cs1)c1ccco1 |  | 12.1
COc1ccc(S(=O)(=O)c2ccccc2)cc1NS(=O)(=O)c1cccc(C(=O)O)c1 |  | -41.6
CCCc1oc(C(=O)O)cc1CN |  | 16
O=C(NC1CC1)c1cc(-c2ccco2)nc2ccccc12 |  | -6.19
CC(=O)c1ccc(NC(=O)c2noc3c2CCC3)cc1 |  | 10.7
NC(=O)C1(N2CCCCC2)CCN(c2ncc(NC(=O)c3ccc(Cl)cc3)cc2C(=O)O)CC1 | 81.9 µM (active) | 
c1ccc(-c2nc(-c3ccco3)n3ccccc23)cc1 | 27.2 µM (active) | 
COc1ccc(S(=O)(=O)N2CCN(C(=O)c3cc4c(s3)CCC4)CC2)cc1 | > 160 µM | 
O=C1CS/C(=N\N=C\c2ccco2)N1c1ccccc1 | 30.8 µM (active) | 
CC(C(=O)N1CCCC1)N1CCN(c2ccccc2O)CC1 (stereo unspecified) |  | -6.37
O=C(Nc1nccs1)c1cc(-c2ccco2)nc2ccccc12 | 29 µM (active) | 
N#CNc1nc(O)cc(=O)[nH]1 |  | 18.1
